Source: PubChem (The Scripps Research Institute Molecular Screening Center)
FBW7 activator – human FBW7 E3 ligase activation, primary screen; 650,000 tested, 0.13% active; AID 1259310; normalized activity (activation), % at 26.1 µM; AlphaScreen FBW7–phospho-cyclin E peptide binding, activator screen; Q969H0; in the data active means normalized activity above about 1.9%;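 further: purified mutant Fbw7 with reduced substrate affinity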
Target sequence (Q969H0 whole entry, looked up): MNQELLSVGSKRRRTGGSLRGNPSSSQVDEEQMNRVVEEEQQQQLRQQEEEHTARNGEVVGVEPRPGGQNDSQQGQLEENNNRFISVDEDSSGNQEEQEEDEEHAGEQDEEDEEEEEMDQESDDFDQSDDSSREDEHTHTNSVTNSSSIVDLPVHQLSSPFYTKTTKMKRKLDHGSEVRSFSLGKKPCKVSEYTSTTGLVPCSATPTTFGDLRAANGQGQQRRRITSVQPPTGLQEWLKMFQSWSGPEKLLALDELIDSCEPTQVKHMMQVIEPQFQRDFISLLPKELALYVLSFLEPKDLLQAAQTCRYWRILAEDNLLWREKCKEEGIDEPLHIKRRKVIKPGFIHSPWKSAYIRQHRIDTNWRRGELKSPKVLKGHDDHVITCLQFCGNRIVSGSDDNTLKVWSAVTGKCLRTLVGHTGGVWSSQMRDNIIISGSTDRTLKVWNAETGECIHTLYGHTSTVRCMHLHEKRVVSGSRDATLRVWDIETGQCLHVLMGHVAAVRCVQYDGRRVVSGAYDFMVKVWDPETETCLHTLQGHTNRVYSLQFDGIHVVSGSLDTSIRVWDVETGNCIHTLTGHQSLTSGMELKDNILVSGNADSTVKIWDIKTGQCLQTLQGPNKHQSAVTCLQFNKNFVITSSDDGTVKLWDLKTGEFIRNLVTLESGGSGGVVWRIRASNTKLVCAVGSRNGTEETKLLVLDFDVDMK
GPR151 ag – activators of human GPR151; Q8TDV0; AID 1508602; activation, % at 11.2 µM; 650,000 tested, 1% active; PathHunter beta-arrestin GPR151 cells, luminescence; in the data active means activation above about 4.9%
TEAD-YAP inh – TEAD-YAP interaction inhibition | HEK-TIYL cells, TEAD-Gal4/YAP UAS-luciferase luminescence | inhibition, % at 9.12 µM | 640,000 tested, 1.4% active; in the data active means inhibition above about 32%
MITF inh – blocks human microphthalmia-associated transcription factor; O75030; AlphaScreen MITF homodimerization, bead proximity signal; inhibition, % at 2.6 µM; 650,000 tested, 0.91% active; in the data active means inhibition above about 50%
MITF confirm – confirmation of human MITF inhibitors | shares compounds with MITF inh | AlphaScreen MITF homodimerization, biotin/His-MITF beads | inhibition, % at 2.6 µM | 4,700 tested, 16% active | AID 1259372;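 active means inhibition above a cutoff derived from the DMSO control wells, cut at about 28% in these data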;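 further: inhibitors lower the bead chemiluminescence by keeping MITF from dimerizing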
AS interf DR – counter-screen: compounds optically interfering with AlphaScreen; 480 tested, 6% active; IC50, µM; AlphaScreen optical interference counterscreen, cell-free; shares compounds with MITF inh; AID 1259373; call rule not given here
AS interf ctr – optically interferes with AlphaScreen signal. shares compounds with MITF inh. LysRS AlphaScreen counterscreen, signal interference, triplicate. inhibition, % at 2.6 µM. 4,700 tested, 7.6% active. AID 1259376;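 active means inhibition above a cutoff derived from the DMSO control wells, cut at about 30% in these data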
Hits are given with their value; . = inactive; / = no result given. Shown are actives, neighbours in structure and some others; about 3.5% of the full set was active somewhere.

SMILES | FBW7 activator | GPR151 ag | TEAD-YAP inh | MITF inh | MITF confirm | AS interf ctr | others
O=C(O)C1Nc2ccc(Oc3ccccc3)cc2C2C=CCC12 (stereo not given) | . | . | . | . | / | /
CC(=O)c1sc2nc(-c3cccs3)ccc2c1N | . | . | . | 51 | . | .
CN1CCN(Cc2cc([N+](=O)[O-])c(O)c3ncccc23)CC1 | . | . | . | 97 | 105 | 101
CCN1CCN(C(C)Cc2ccc(F)cc2)CC1 (stereo not given) | . | . | . | . | / | /
COc1ccc(/C=C2\C(=O)N(c3cccc(C(=O)O)c3)N=C2C)cc1OC | . | . | . | . | / | /
CN1CCN(CCOCCOc2ccccc2[N+](=O)[O-])CC1 | . | . | . | 78 | . | .
c1cc2c(cc1Cc1nn[nH]n1)OCO2 | . | . | . | 66 | . | .
COc1ccc(C[C@@H]2NC(=O)[C@H]3CN(C(=O)NCc4ccccc4)CCN3C2=O)cc1 | . | . | . | 79 | 72 | . | AS interf DR=.
Cc1cccn2c(=O)c3cc(C(=O)N4CCCC(C)C4)n(C)c3nc12 (stereo not given) | . | . | . | . | / | /
NC(=O)c1ccc(SCC(=O)O)c([N+](=O)[O-])c1 | . | . | . | . | / | /
Cc1csc(-c2cc3ccccc3oc2=O)n1 | . | . | . | 67 | . | .
Cc1ccc(C)c(NC(=O)CN(C)S(=O)(=O)c2ccc(Br)cc2)c1 | . | . | . | . | / | /
Cc1nccn1-c1ccc(NC(=O)C2CCCN(Cc3ccoc3)C2)cc1 (stereo not given) | . | . | . | . | / | /
COc1ccc(Cl)cc1N1CC(O)=C(c2nc3ccccc3[nH]2)C1=N | . | . | . | . | / | /
CN(C)CCOCCOc1cccc(Oc2ccccc2)c1 | . | . | . | . | / | /
CN1CCN(C2CCN(S(=O)(=O)c3ccccc3)CC2)CC1 | . | . | . | 59 | . | .
CCN(c1ccccc1)S(=O)(=O)c1ccc(NC(=O)Nc2ccccc2)cc1 | . | . | . | . | / | /
CC1CN(CCOc2ccc(Cl)cc2Cl)CC(C)O1 (stereo not given) | . | . | . | . | / | /
CCCCn1c2ccccc2c2nc3cc(OC)c(OC)cc3nc21 | . | . | . | . | / | /
Cc1ccc(-n2c(SCC(=O)Nc3nccs3)nnc2-c2ccccn2)c(C)c1 | . | . | . | . | / | /
CCOC(=O)c1c(NC(=O)c2ccc([N+](=O)[O-])s2)sc2c1CC(C)(C)NC2(C)C | . | . | . | . | / | /
CCOC(=O)/C=C/C(=O)Nc1sc(C)c(C)c1C(N)=O | . | . | . | . | / | /
CC(C)(C)c1nn2cnnc2n(/N=C/c2ccccc2I)c1=O | . | . | . | . | / | /
CN(C)CCCN(CCCN(C)C)Cc1cccc2ccccc12 | . | . | . | 55.4 | . | .
CCc1nc2ccccc2c(NC(=O)CNC(C)(C)CC(C)(C)C)c1C | . | . | . | 70 | . | .
SMILES | FBW7 activator | GPR151 ag | TEAD-YAP inh | MITF inh | MITF confirm | AS interf ctr | others
CCC1CCCCN1C(=O)Cn1nc(C)n2c(cc3ccsc32)c1=O (stereo not given) | . | . | . | 61 | . | .
COc1ccc(S(=O)(=O)N2CCC(N3CCN(Cc4ccccc4)CC3)CC2)cc1 | . | . | . | 78 | . | .
Cc1ccc(/C=N/Nc2nnc(Cc3ccccc3)c(=O)[nH]2)o1 | . | . | . | . | / | /
CCN1CCN(CCCOc2ccc(C#N)cc2)CC1 | . | . | . | 72 | . | .
Cc1ccn2c(NCC3CCCO3)c(-c3ccc(O)cc3O)nc2c1 (stereo not given) | . | . | . | 89 | 84 | . | AS interf DR=.
Cc1cc(C(=O)CCl)c(C)n1CC1CCCO1 (stereo not given) | . | . | . | . | / | /
O=[N+]([O-])c1ccccc1CN1CCN(Cc2ccccn2)CC1 | . | . | . | 69 | . | .
COc1ccc(C(=O)NC(c2ccco2)c2cc(Cl)c3cccnc3c2O)cc1 (stereo not given) | . | . | . | . | / | /
Cc1cc(C)nc(-n2nc(C)cc2C)n1 | . | . | . | . | / | /
COCCNC(=O)CN(c1cc(C(F)(F)F)ccc1Cl)S(=O)(=O)c1ccccc1 | . | . | . | . | / | /
CSc1ccccc1NC(=O)c1cnn2c(C(F)(F)F)cc(-c3cccs3)nc12 | . | . | . | 75 | . | .
c1ccc(N2CCN(Cc3nnnn3Cc3cccs3)CC2)cc1 | . | . | . | . | / | /
O=C(NCCO)c1cccc(-c2cccs2)c1 | . | . | . | 59 | 59 | . | AS interf DR=.
NS(=O)(=O)c1ccc(CCNC(=O)CNS(=O)(=O)c2cccs2)cc1 | . | . | . | 79.7 | . | .
CN1CCN(c2cc(-c3ccccc3)nc(-c3ccccn3)n2)CC1 | . | . | . | . | / | /
Oc1c(C(c2cccnc2)N2CCCCC2)ccc2cccnc12 (stereo not given) | . | . | . | 92 | / | /
CN1CCN(CCOc2ccc(C=O)cc2)CC1 | . | . | . | 74 | . | .
COc1cc(OC)c(OC)cc1CN1CCN(Cc2ccncc2)CC1 | . | . | . | 80 | . | .
CC(C)[C@@H]1NC(=O)[C@H]2CN(C(=O)NC3CCCCC3)CCN2C1=O | . | . | . | 71 | 68 | . | AS interf DR=.
COc1cc(CN2CCN(C/C=C/c3ccccc3)CC2)cc(OC)c1OC | . | . | . | 67.2 | . | .
O=C(NCc1cccnc1)c1cccc(-c2cccs2)c1 | . | . | . | 55 | 45 | . | AS interf DR=.
COc1cc(CN2CCN(Cc3ccc(Cl)cc3)CC2)cc(OC)c1 | . | . | . | 84 | . | .
CCOC(=O)N1CCN(CC(=O)N2c3ccccc3CC2C)CC1 (stereo not given) | . | . | . | 67 | . | .
CCC(C)NCCCOc1ccc(Br)cc1C (stereo not given) | . | . | . | 57 | . | .
COc1ccccc1-c1nnc(SCC(=O)N2CCc3ccccc32)o1 | . | . | . | 62 | . | .
SMILES | FBW7 activator | GPR151 ag | TEAD-YAP inh | MITF inh | MITF confirm | AS interf ctr | others
O=C(CNCC1CCCO1)Nc1ccc(C(=O)N2CCCCC2)cc1 (stereo not given) | . | . | . | . | / | /
COc1ccc(CN2CCN(Cc3ccc(C)cc3)CC2)c(OC)c1 | . | . | . | 79 | . | .
CCOc1ccc(OCCOCCN2CCN(C)CC2)cc1 | . | . | . | 72 | . | .
CCOc1ccc2nc(N=C(NC(=O)c3ccccc3)NC(=O)c3ccccc3)nc(C)c2c1 | . | . | . | 71 | . | .
CCC(C)c1ccccc1OCCCN1CCN(C)CC1 (stereo not given) | . | . | . | 60 | . | .
Cc1nn(C)c(C)c1-c1nc(Nc2ccccc2)c2ncn(-c3ccsc3)c2n1 | . | . | . | . | / | /
CCC(C)NCCOc1cccc(Br)c1 (stereo not given) | . | . | . | 61 | 45 | . | AS interf DR=.
COC(CNC(=O)C(C)C1Sc2ccccc2N(Cc2cc(C)ccc2C)C1=O)OC (stereo not given) | . | . | . | . | / | /
CCN(Cc1ccco1)C(=O)Cn1nc2c(C)cc3ccccc3n2c1=O | . | . | . | . | / | /
COc1cc2nc(-c3ccc(N(C)C)cc3)n(C)c2cc1OC | . | . | . | . | / | /
CCc1ccc(CN2CCC(C(=O)N3CCCC3)CC2)cc1 | . | . | . | 58 | . | .
CC(C)CCN1C(=O)c2ccc(-c3nc4cc(Cl)ccc4c(=O)o3)cc2C1=O | . | . | . | . | / | /
CCc1ccc(N2C(=O)C(Cl)=C(NC3CCCCC3)C2=O)cc1 | . | . | . | 64 | . | .
COc1ccc(S(=O)(=O)N2CCCC(C(=O)Nc3c4c(nn3C)CCC4)C2)cc1 (stereo not given) | . | . | . | . | / | /
